Experimental data as given in the supplement of paper PMC7156485.

What was measured:
Settings in all cases: concentration: 10 µM; 24 h
HCC1569 [1] = test: cell number relative to DMSO (% of DMSO); higher = more cells (less growth inhibition / toxicity)
Outline: (§1)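 H1.0 nuclear intensity or cell number is stated as percent of the plate control, based on the median of replicates, and HCC1569 values were smoothed for positional effects. These came from HCC1569 and TDF cells treated with compounds at 10 µM for 24 h at 37 °C in triplicate, then fixed in 3.7% formaldehyde and stained with a rabbit anti-H1.0 antibody, an AlexaFluor 647 secondary and DAPI.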

TDF [2] = test: as above
Outline: as §1

TDF [3] = test: H1.0 immunofluorescence intensity relative to DMSO (% of DMSO); higher = stronger H1.0 induction, active = 120 or more
Outline: as §1

HCC1569 [4] = test: H1.0 immunofluorescence intensity relative to DMSO (% of DMSO); higher = stronger H1.0 induction, active = 140 or more
Outline: as §1
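Wherever H1.0 immunofluorescence intensity relative to DMSO is given: TDF is a line of transformed human dermal fibroblasts of mesenchymal origin.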
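Wherever cell number relative to DMSO is given: TDF denotes transformed human dermal fibroblasts of mesenchymal origin.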

Structure (SMILES) | cell number (HCC1569 [1]) | cell number (TDF [2]) | H1.0 immunofluorescence intensity (TDF [3]) | H1.0 immunofluorescence intensity (HCC1569 [4])
C#CC1(O)CCC2C3CCC4=CC(=O)CCC4=C3C=CC21CC (configuration not stated) [Gestrinone] | 99.4 | 100 | 91.2 (inactive) | 112 (inactive)
CCC=CCC(C=CC=CCC=CCC=CCCCC(=O)O)OO (configuration not stated) | 101 | 92.8 | 92.7 (inactive) | 102 (inactive)
Cl.O=C(CCCN1CCC2(CC1)C(=O)NCN2c1ccccc1)c1ccc(F)cc1 [Spiperone hydrochloride] | 105 | 87.3 | 116 (inactive) | 99.6 (inactive)
CNc1ccc2oc(CC3OC4(CCC3C)OC(C(C)C(=O)c3ccc[nH]3)C(C)CC4C)nc2c1C(=O)O (configuration not stated) [Calcimycin] | 43.8 | 23.3 | 180 (active) | 128 (inactive)
CCCN(CCC)C1CCc2c(F)ccc(O)c2C1.Cl (stereo not drawn) [R(+)-UH-301 hydrochloride] | 103 | 109 | 89.2 (inactive) | 101 (inactive)
NC(CP(=O)(O)O)C(=O)O (racemic) | 105 | 104 | 82.6 (inactive) | 91.4 (inactive)
OC1CN2CCC(O)C2C(O)C1O (configuration not stated) [Castanospermine] | 100 | 104 | 89.5 (inactive) | 90.4 (inactive)
CC(C)(C)NCC(O)c1ccccc1Cl.Cl (configuration not stated) [Tulobuterol hydrochloride] | 101 | 110 | 89.1 (inactive) | 96.4 (inactive)
COc1ccc(O)c(C(C)(C)C)c1 | 106 | 107 | 94.5 (inactive) | 91.3 (inactive)
CC(C)(C)NCC(O)c1ccccc1Cl (configuration not stated) [Tulobuterol] | 111 | 101 | 90.7 (inactive) | 114 (inactive)
CC(=O)NBr [N-Bromoacetamide] | 105 | 101 | 96.8 (inactive) | 90.3 (inactive)
COC1C=C2CCN(C)C2C2c3cc4c(cc3C(=O)OC12)OCO4.O=[N+]([O-])O (configuration not stated) [Ungerine nitrate] | 100 | 107 | 96.5 (inactive) | 88.8 (inactive)
Br.C=CCN1CCc2cccc3c2C1Cc1ccc(O)c(O)c1-3 (stereo not drawn) [R(-)-N-Allylnorapomorphine hydrobromide] | 84.8 | 85.6 | 104 (inactive) | 110 (inactive)
O=C(O)CC[N+](=O)[O-] [3-Nitropropionic acid] | 103 | 109 | 89.6 (inactive) | 84.9 (inactive)
Cl.Cl.Oc1ccc2c3c1OC1c4[nH]c5c(c4CC4(O)C(C2)N(CC2CC2)CCC314)CC1(O)C2Cc3ccc(O)c4c3C1(CCN2CC1CC1)C5O4 (configuration not stated) [nor-Binaltorphimine dihydrochloride] | 106 | 114 | 94.9 (inactive) | 89.7 (inactive)
CC=C(C)C(=O)OC1C(C)=C2C(C1OC(=O)CCCCCCC)C(C)(OC(C)=O)CC(OC(=O)CCC)C1(O)C2OC(=O)C1(C)O (configuration not stated) [Thapsigargin] | 62.4 | 44.2 | 130 (active) | 195 (active)
CC1=C2C3OC(=O)C(C)C3CCC2(C)C=CC1=O (configuration not stated) [Santonin] | 103 | 97.9 | 95.5 (inactive) | 92.6 (inactive)
CSC(=S)NCc1c[nH]c2ccccc12 [Brassinin] | 100 | 90.8 | 97.9 (inactive) | 99.7 (inactive)
CCCCCC(C=CC=CCCCCCCCC(=O)O)OO (configuration not stated) | 99.9 | 108 | 99.2 (inactive) | 94.4 (inactive)
CCCN(CCC)C1CCc2ccc(O)cc2C1 (racemic) | 102 | 111 | 88.7 (inactive) | 95.4 (inactive)
Br.CCC1CN2CCc3cc(OC)c(OC)cc3C2CC1CC1NCCc2cc(O)c(OC)cc21 (configuration not stated) | 59.6 | 21.4 | 135 (active) | 104 (inactive)
CCN1CC2(COC)CCC(OC)C34C5CC6(O)C(OC)CC(OC(C)=O)(C5C6C(=O)c5ccc(OC)cc5)C(C(OC)C23)C14 (configuration not stated) [Bulleyaconotine A] | 99 | 103 | 103 (inactive) | 88.8 (inactive)
NCC(CP(=O)(O)O)c1ccc(Cl)cc1 (configuration not stated) [Phaclofen] | 106 | 100 | 95.8 (inactive) | 79.9 (inactive)
CCC(C(N)=O)N1CCCC1=O (configuration not stated) [Levetiracetam] | 102 | 105 | 95.2 (inactive) | 101 (inactive)
CN[C@@H]1Cc2cccc3[nH]c(=O)n(c23)C1.O=C(O)C=CC(=O)O | 101 | 105 | 92.5 (inactive) | 89.2 (inactive)
COC1=CC2C3Cc4ccc(OC)c(O)c4C2(CCN3C)CC1=O (configuration not stated) [Sinomenine] | 101 | 95.5 | 94.1 (inactive) | 83.8 (inactive)
CP(=O)(O)CCCN.Cl | 102 | 98.3 | 92.5 (inactive) | 107 (inactive)
c1cc2c(cc1C1OCC3C(c4ccc5c(c4)OCO5)OCC13)OCO2 (single isomer, unassigned; (-)) [(-)-Asarinin] | 98.4 | 99.2 | 101 (inactive) | 88.6 (inactive)
